From PubChem
RGS4 inhibitor = blocks human RGS4-accelerated GTP hydrolysis; P49798; Transcreener GDP fluorescence polarization, RGS4-accelerated GTP hydrolysis; Potency, µM (titrated, usually from 114 µM), for the others: at the top dose activity change, negative = inhibition, usual class: inhibitors; 390,000 tested, 0.039% active; AID 504845; also: nearly all actives have a fitted effect of over 75% in size
Target sequence (P49798 whole entry, looked up): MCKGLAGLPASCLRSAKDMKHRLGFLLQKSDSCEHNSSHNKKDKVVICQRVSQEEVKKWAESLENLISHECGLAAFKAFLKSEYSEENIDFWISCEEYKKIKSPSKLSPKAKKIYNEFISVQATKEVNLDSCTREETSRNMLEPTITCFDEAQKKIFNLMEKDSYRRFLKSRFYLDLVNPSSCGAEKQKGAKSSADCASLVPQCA
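MLSMR compounds (23 nl, pin-transferred) preincubated 10 min at room temperature with a 500nM (2x) first reagent, then RGS4 at 900nM (2x) plus Transcreener GDP mix added; fluorescence polarization (620/688 nm) read before and after 90 min at 30 °C.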
RECQ1 helicase = RECQ1 (human) helicase inhibition | RECQ1 DNA unwinding, red fluorescence kinetic read | Potency, µM (series often up to 57.3 µM), for the others: at the top dose activity, negative = inhibition, actives largely listed as inhibitors | 240,000 tested, 0.54% active | AID 2549;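 also: plate controls were vehicle for no effect and no enzyme for full effect; nearly all actives have a fitted effect of over 30% in size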
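50 nM RECQ1T1 preincubated 15 min with compound in Tris pH 8.0 buffer with MgCl2, DTT, Tween-20 and 2.5 ug/ml poly(dI-dC); started with 200 nM TAMRA/BHQ-2 forked duplex and 2 mM ATP. Unwinding read as fluorescence (525/598 nm), two reads 2 h apart.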
KAT2A inh = GCN5L2 (KAT2A) acetyltransferase inhibition; Q92830; GCN5L2 HAT assay, ThioGlo1 CoA-SH fluorescence; Potency, µM (doses to about 58.9 µM), for inactives: at the top dose activity change, negative = inhibition, actives largely listed as inhibitors; 390,000 tested, 0.21% active
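Titration-based screen in which CoA formation is detected via maleimide probe ThioGlo1 (50uM) turning fluorescent on thiol reaction; substrates H3(1-25) 75uM and acetyl-CoA 70uM, GCN5L2 20nM, 20 min incubation at room temperature.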
TDP1 inh = blocks human tyrosyl-DNA phosphodiesterase 1; Potency, µM (top dose mostly 130 µM), for the others: at the top dose activity change, negative = inhibition, hits mostly inhibitors; recombinant TDP1, AlphaScreen DNA substrate cleavage; 350,000 tested, 0.28% active; Q9NUW8; AID 485290; also: nearly all actives have a fitted effect of over 40% in size
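Tdp1 1 nM final; 15 min RT w/ cpd; substrate 15 nM, 5 min; beads 10 ug/ml, 10 min; AlphaScreen read. Neg ctrl: no enzyme.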
BLM inh-1 = Bloom syndrome helicase (human) inhibition; Potency, µM (series often up to 56.1 µM), for inactives: top-dose activity change, negative = inhibition, actives largely listed as inhibitors; recombinant BLM DNA unwinding, fluorescence dequenching; P54132; 350,000 tested, 0.2% active;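 also: plate controls were vehicle for no effect and no enzyme for full effect; nearly all actives have a fitted effect of over 35% in size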
APE1 inh-1 = blocks human APE1 abasic DNA cleavage | recombinant APE1, TAMRA/BHQ-2 abasic DNA cleavage fluorescence | Potency, µM (series often up to 65.8 µM), inactives show at the highest dose activity change, negative = inhibition, most hits filed as inhibitors | 350,000 tested, 0.35% active;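 also: plate controls were vehicle for no effect and reference inhibitor for full effect; nearly all actives have a fitted effect of over 55% in size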
Target sequence (P27695 whole entry, looked up): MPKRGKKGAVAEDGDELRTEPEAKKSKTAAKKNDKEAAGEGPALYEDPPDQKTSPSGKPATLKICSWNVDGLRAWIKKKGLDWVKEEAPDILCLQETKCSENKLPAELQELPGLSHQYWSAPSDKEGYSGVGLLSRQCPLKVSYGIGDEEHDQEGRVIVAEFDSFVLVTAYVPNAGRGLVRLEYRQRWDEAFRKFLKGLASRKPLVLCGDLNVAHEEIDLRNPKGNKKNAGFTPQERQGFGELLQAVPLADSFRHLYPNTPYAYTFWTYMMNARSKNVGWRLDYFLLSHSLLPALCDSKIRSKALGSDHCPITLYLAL
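Enzyme (0.75 nM final) and test compound are incubated 15 min at room temperature before adding 50 nM quenched THF abasic-site duplex. Cleavage dequenches TAMRA, followed at 525/598 nm over three reads one minute apart.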
DNA dye displace = DNA dye displacement counter-screen activity; DNA fluorescent dye displacement counterscreen, fluorescence; Potency, µM (titrated, usually from 28.5 µM), inactives show top-dose activity change, negative = inhibition, actives largely listed as inhibitors; 480 tested, 7% active; shares compounds with APE1 inh-1; AID 2564;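 also: loss of thiazole orange fluorescence as the dye is displaced from duplex DNA; 0% = ThO with dsDNA and no compound and -100% = ThO without dsDNA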
Endo IV inh = blocks E. coli endonuclease IV DNA cleavage; shares compounds with APE1 inh-1; E. coli Endo IV, fluorogenic AP-site DNA cleavage; Potency, µM (doses to about 27.1 µM), for inactives: at the top dose activity change, negative = inhibition, hits mostly inhibitors; 560 tested, 4% active;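 also: plate controls were uninhibited enzyme wells for no effect and no enzyme buffer wells for full effect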
APE1 inh-2 = APE1 (human) endonuclease inhibition, confirmation | shares compounds with APE1 inh-1 | purified APE1, fluorogenic abasic-site DNA cleavage | Potency, µM (top dose mostly 57.1 µM), without a hit: at the top dose activity change, negative = inhibition, actives largely listed as inhibitors | 750 tested, 44% active | AID 2572; also: nearly all actives have a fitted effect of over 30% in size
APE1 FP inh = displaces DNA from human APE1 in FP assay. shares compounds with APE1 inh-1. APE1 binding to TAMRA-labelled double-stranded DNA, fluorescence polarization displacement. Potency, µM (top dose mostly 28.5 µM), for the others: top-dose activity, negative = inhibition, most hits filed as inhibitors. 480 tested, 7% active
BLM inh-2 = confirmation of inhibitors of human Bloom syndrome helicase BLM; shares compounds with BLM inh-1; BLM DNA unwinding, fluorescence quenching, biochemical; Potency, µM, without a hit: max response, negative = inhibition, hits mostly inhibitors; 220 tested, 40% active;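 also: strand separation dequenches TAMRA so unwinding raises red fluorescence; series mostly up to about 69 µM; nearly all actives have a fitted effect of over 45% in size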
Numbers without * were called inactive; i = inactive; ? = inconclusive; · = not tested or not shown; ! = repeats disagree; [ ] = another dose, or the depositor's remark. Most compounds without a hit are left out; they make up all but 0.87% or so of the library. Calls follow the shape of the dose curve; as a rule, active = well fitted curve in the direction sought with a large enough effect; inconclusive = small, poorly fitted or top-dose-only effect, or another doubt; inactive = no such curve, though single readings can be large; an effect the other way counts as inactive or inconclusive. Unless noted, % is scaled to controls: 0 for no effect and ±100 for the full control effect; potency is read from the fitted curve at half-maximal effect.

SMILES | RGS4 inhibitor | RECQ1 helicase | KAT2A inh | TDP1 inh | BLM inh-1 | APE1 inh-1 | APE1 inh-2 | others
COc1cc(/C=N/NC(N)=S)ccc1OCC(=O)Nc1ccc(C)c(C)c1 | -25% | -7% | · | 2% | -5% | 7% | ·
Cc1c(P(=S)(c2ccccc2)c2ccccc2)c2ccccc2n1C(=O)NCc1ccccc1 | · | · | · | 1% | · | · | ·
CC(C)(C)NC(=O)c1cc(F)c(F)cc1Cl | -25% | i | -1% | 6% | -14% | 7.1µM* | ? | DNA dye displace=-8%;Endo IV inh=4%;APE1 FP inh=-6%
CNc1cccc(S(=O)(=O)N2CCCN(S(=O)(=O)c3ccc4c(c3)OCCO4)CC2)c1 | · | · | · | 0% | · | · | ·
O=C(CSc1nc(-c2ccc(F)cc2)nc2c1Cc1ccccc1O2)Nc1ccc(C(=O)O)cc1 | ? | ? | 14µM* | 5µM* | 8.9µM* | ? | 4.5µM* | DNA dye displace=3.2µM*;Endo IV inh=?;APE1 FP inh=-38%;BLM inh-2=29µM*
Cc1ccc(NS(=O)(=O)c2ccc(N3CCCC3=O)cc2)cc1C | · | · | · | 0% | · | · | ·
Cc1cc(C)n(-c2nc3ccccc3s2)n1 | -8%[11.4 µM] | 16% | 2% | -3% | 1% | 3% | ·
CC(C)C(C(=O)O)N1C(=O)/C(=C/C=C/c2ccco2)SC1=S (stereo not drawn) | ? | ? | ? | ? | ? | 1.6µM* | 2.5µM* | DNA dye displace=4%;Endo IV inh=22%;APE1 FP inh=-61%
COc1ccc2cc(C#N)c(=O)oc2c1 | · | 2% | -12% | 8% | 2% | ? | ·
O=C1c2ccccc2C(=O)N1Cc1ccncc1 | · | · | · | 1% | · | · | ·
O=C(Nc1ccc(-n2nncc2-c2ccccc2)cc1)c1ccccc1 | 2% | · | · | 0% | · | · | ·
N#Cc1nc(Nc2ccc(Br)cc2)nc(NC2CCCC2)n1 | · | · | · | -2% | · | · | ·
O=C1c2ccc(O)c(O)c2C(=O)c2c(O)ccc(O)c21 | · | 32µM* | ? | · | -27% | 3.2µM* | 4µM* | Endo IV inh=14µM*
Nc1nc(=S)c2n[nH]nc2[nH]1 | -12% | · | · | 1% | · | · | ·
CC(C)c1cccc2cc3c(nc12)-c1cccc(=O)n1C3 | · | -1% | · | -2% | 2% | -2% | ·
O=C(/C=C/c1ccccc1)c1cc(Br)ccc(=O)c1O | ? | 32µM* | -16% | · | -19% | ? | ? | DNA dye displace=?;Endo IV inh=-1%;APE1 FP inh=?
O=C(Cc1nnc(CNC(=O)c2ccccc2)s1)Nc1ccc(C(F)(F)F)cc1Cl | · | · | · | 1% | · | · | ·
Cc1ccc(NCc2ccc(O)c3ncccc23)c(F)c1 | · | · | · | 1% | · | · | ·
O=C(CNC(=O)c1ccccc1)OC(C(=O)Nc1ccc2c(c1)OCO2)c1ccccc1 (stereo not drawn) | · | · | · | 0% | · | · | ·
Nc1c(C(=O)O)sc2nc(-c3ccc(F)cc3)cc(-c3ccccc3)c12 | ? | -3% | -11% | 1% | -1% | -1% | ·
Cc1c(C)c2ccc(O[C@@H]3O[C@H](CO)[C@H](O)[C@H](O)[C@H]3O)cc2oc1=O | -28% | · | -2% | · | 1% | 2% | ·
Cc1cc(C)c(C#N)c(SCC(=O)c2cccs2)n1 | -2% | i | 1% | 50µM* | -12% | ? | -23%
COCCN(CCOC)c1nc(C)nc2c1nc(-c1ccccc1)n2CCN(C)C | · | 1% | · | -1% | -9% | -9% | ·
O=c1c(O)c(-c2ccc(O)c(O)c2)oc2cc(O)ccc12 | -13% | 3.2µM*! | · | -8% | -26% | ? | 0.89µM* | DNA dye displace=2.8µM*;Endo IV inh=232%[57.1 µM];APE1 FP inh=6%[57.1 µM]
CCOC(=O)c1ccc(CC(=O)c2oc3cc(O)ccc3c2C)o1 | 5% | -4% | -9% | 11% | -14% | -3% | ·
Cc1sc2ncnc(SCC(=O)NC(=O)NCc3ccco3)c2c1C | -22% | ? | -6% | 45µM* | -27% | 28µM* | ? | DNA dye displace=15%;Endo IV inh=-1%;APE1 FP inh=20%
CC1=C(/C=C/C(C)=C/C=C/C(C)=C/C(=O)O)C(C)(C)CCC1O (stereo not drawn) | i | -10% | -3% | 11% | · | 6% | ·
CCCCOC(=O)CSC1=C(C#N)C(c2ccccc2OCC)C(C#N)C(=O)N1 (stereo not drawn) | -46% | -21% | -24% | 6% | -2% | -6% | ·
CC1CC(=O)c2c(cc3c(-c4c(O)cc(O)c5c(O)c6c(cc45)OC(C)CC6=O)c(O)cc(O)c3c2O)O1 (stereo not drawn) | ? | 18µM* | ? | 4% | -21% | ? | ? | DNA dye displace=4.5µM*;Endo IV inh=?;APE1 FP inh=-12%
